High-throughput results (PubChem BioAssay)
The full list was thinned out, with hits kept by preference.
ALOX12 inh: inhibitors of human 12S-lipoxygenase ALOX12. P18054. purified 12hLO, xylenol orange hydroperoxide absorbance. Potency, µM (doses to about 108 µM), inactives show at the highest dose activity change, negative = inhibition, actives largely listed as inhibitors. 580,000 tested, 1.1% active. AID 1671190; note: potency is the fitted concentration of half-maximal effect
Target sequence (P18054 whole entry, looked up): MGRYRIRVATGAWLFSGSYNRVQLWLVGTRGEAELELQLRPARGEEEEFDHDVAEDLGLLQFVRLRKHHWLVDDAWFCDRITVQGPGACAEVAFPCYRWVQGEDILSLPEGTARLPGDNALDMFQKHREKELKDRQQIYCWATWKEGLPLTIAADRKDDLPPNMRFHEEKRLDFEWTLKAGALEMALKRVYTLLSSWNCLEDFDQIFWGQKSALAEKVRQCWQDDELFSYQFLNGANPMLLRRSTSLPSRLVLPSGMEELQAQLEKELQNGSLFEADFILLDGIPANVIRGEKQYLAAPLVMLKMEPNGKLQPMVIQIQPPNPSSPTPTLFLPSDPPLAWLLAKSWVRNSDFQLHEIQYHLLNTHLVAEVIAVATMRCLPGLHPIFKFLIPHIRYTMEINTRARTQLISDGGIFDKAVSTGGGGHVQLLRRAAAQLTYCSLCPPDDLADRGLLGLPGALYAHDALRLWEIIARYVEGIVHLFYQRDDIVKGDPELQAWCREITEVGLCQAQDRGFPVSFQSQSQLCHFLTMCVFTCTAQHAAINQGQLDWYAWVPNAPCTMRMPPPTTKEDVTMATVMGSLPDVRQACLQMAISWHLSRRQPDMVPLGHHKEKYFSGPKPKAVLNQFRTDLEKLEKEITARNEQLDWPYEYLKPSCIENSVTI
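Purified human 12hLO at 150 nM in 25 mM Hepes, 0.01% Triton X-100, pH 7.0, preincubated 15 min at room temperature with compound. Reaction started with 40 uM arachidonic acid, 30 min at room temperature. Hydroperoxide measured by Fe-xylenol orange, 573/405 nm absorbance ratio.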
HT1080NT lethal: kills 2HG-producing HT-1080-NT fibrosarcoma cells; 360,000 tested, 1.6% active; HT-1080-NT fibrosarcoma viability, CellTiter-Glo ATP luminescence, 48 h; Potency, µM (top dose mostly 46.1 µM), for the others: at the highest dose activity, negative = less viability, usual class: cytotoxic;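 note: NT is the 2HG producing partner of a matched IDH1 knockdown line; potency is the fitted concentration of half-maximal effect; 0% = DMSO-treated cells and -100% = media-only wells without cells; nearly all actives have a fitted effect of over 55% in size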
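A 48-hour cytotoxicity screen used HT-1080-NT cells plated 2 hours before compound delivery. ATP-based CellTiter-Glo luminescence measured viability, normalized to DMSO and no-cell controls.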
TDP1 cell CPT: DT40-hTDP1 cell growth loss with CPT. Potency, µM (top dose mostly 46.2 µM), for inactives: at the top dose activity change, negative = growth inhibition, usual class: inhibitors. 420,000 tested, 12% active. AID 686979. chicken DT40 Tdp1-/-;hTDP1 cells + 20 nM CPT, ATP luminescence, 48 h; note: potency is the fitted concentration of half-maximal effect; nearly all actives have a fitted effect of over 55% in size
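Chicken DT40 Tdp1-/- cells complemented with human TDP1, 400 cells/well, exposed to compounds plus 20 nM camptothecin for at least 48 h at 37 C; viability read as ATP content by CellTiter-Glo luminescence.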
IL1B secr inh: blocks inflammasome-driven IL-1 beta release; THP-1 LPS/ATP IL-1B secretion, AlphaLISA, 16 h; active compounds read low; activity change, % at 57.5 µM; 360,000 tested, 4.7% active; in the data active = activity change below about -50%; inconclusive = mostly about -30% to -49%
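Secreted IL-1B measured by AlphaLISA bead assay after 16 h compound exposure of THP-1 cells; compounds (final up to 57.5 uM) added 1 h before LPS (250 ng/mL) and ATP (1.25 mM) stimulation; lower signal means less secretion.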
HT1080 IDH1KD tx: HT-1080 IDH1 knockdown cell toxicity (counter line); HT-1080 IDH1 knockdown viability, ATP luminescence, 48 h; 360,000 tested, 2% active; Potency, µM (doses to about 46.1 µM), inactives show at the top dose activity, negative = toxicity, usual class: cytotoxic; AID 686971;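 note: potency is the fitted concentration of half-maximal effect; 0% = DMSO wells and -100% = cell-free medium wells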
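CellTiter-Glo luminescence after 48 h compound exposure at 37 degrees C of IDH1-knockdown HT-1080 cells in 5% FBS RPMI. %Activity scaled between DMSO wells and cell-free media wells, with curves fitted and assigned curve classes.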
TDP1 cell noCPT: qHTS for Inhibitors of human tyrosyl-DNA phosphodiesterase 1 (TDP1): qHTS in cells in absence of CPT; DT40 Tdp1-/- hTDP1 cells, no CPT, ATP luminescence, 48 h; Potency, µM (titrated, usually from 46.2 µM), for the others: at the top dose activity change, negative = growth inhibition, hits mostly inhibitors; 420,000 tested, 15% active; AID 686978, 2013; note: potency is the fitted concentration of half-maximal effect; nearly all actives have a fitted effect of over 55% in size
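Growth of hTDP1-complemented DT40 Tdp1-knockout cells is measured by ATP luminescence after at least 48 hr compound exposure at 37 °C, with DMSO substituting for the 20 nM CPT used in the parallel screen.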
* = called active by the depositor; i = inactive; ? = inconclusive; / = no result given; ! = not active in a repeat; [ ] = remark or other dose. Unless noted, calls come from the whole dose curve; as a rule, active = well fitted curve in the direction sought with a large enough effect; inconclusive = small, poorly fitted or top-dose-only effect, or another doubt; inactive = no such curve, though single readings can be large; an effect the other way counts as inactive or inconclusive. Unless noted, % is set by controls: 0 for no effect and ±100 for the full control effect.

SMILES	ALOX12 inh	HT1080NT lethal	TDP1 cell CPT	IL1B secr inh	HT1080 IDH1KD tx	TDP1 cell noCPT
COc1ccc([C@H]2CC(=O)C=C(c3ccccc3C(F)(F)F)C2)cc1	2%	0%	-18%	-7	0%	-11%
O=C(Cn1nc(Cl)nc1Cl)c1ccccc1	21%	-19%	?	-10	-6%	15µM*
Cn1c(=O)c2c(nc(CN3CCN(c4ccccc4)CC3)n2CCCc2ccccc2)n(C)c1=O	6%	2%	21µM*	10	-1%	15µM*
O=C(COC(=O)C12CC3CC(CC(Br)(C3)C1)C2)Nc1cccnc1Cl	0%	1%	?	-5	13%	1%
Cc1ccccc1OCC(=O)Nc1ccccc1N1CCOCC1	11%	-13%	-18%	9	-10%	10µM*
Cc1ccccc1NC(=O)CSC1=Nc2ccccc2C2CC=NN12 (configuration not stated)	42%	/	/	/	/	/
COc1ccc(/C=C(/C#N)c2nc(-c3ccc(-c4ccccc4)cc3)cs2)cc1OC	-19%	/	?	/	/	12µM*
COc1cccc(Nc2ncc3ncc(=O)n(C)c3n2)c1	141%	/	?	/	/	?
CCOc1ccc(C2CC(=O)Nc3c2c(=O)nc(SCc2ccccc2C)n3C)cc1OC (configuration not stated)	5%	/	9.2µM*	/	/	5.8µM*
COc1ccc(/C=C2\SC(N3CCc4ccccc4C3)=NC2=O)cc1	-24%	3%	?	?	9%	?
CC(NC(=O)CCSc1nc2ccccc2s1)c1ccc(F)cc1F (configuration not stated)	-14%	/	/	/	/	/
COc1ccc(N2CCN(c3ncnc4onc(C)c34)CC2)cc1	-9%	/	21µM*	/	/	16µM*
COc1ccc2nc(NC(=O)CSC3=NCCS3)sc2c1	329%	-25%	?	-58*	?	?
CN(Cc1cccs1)C(=O)CC1CCCC1	-50%	/	/	/	/	/
CCOC(CC)C(=O)NCC1CCN(Cc2cccs2)CC1 (configuration not stated)	32%	/	/	/	/	/
COc1ccc(C2(O)CCN(CC(=O)Nc3nc(-c4ccccc4)cs3)CC2)cc1	2%	?	?	-98*	?	?
Cc1cccc2c1-c1sc(C(=O)NCCCN3CCC(C)CC3)cc1CO2	-28%	?	?	?	?	?
Cc1cccc(N(C)S(=O)(=O)c2ccc(-c3cnc(C4CC4)o3)cc2)c1	25%	0.052µM*	0.029µM*	112	?	0.037µM*
CCNC(=O)N1CC(C(=O)N(C)C)C2(CCOCC2)C1 (configuration not stated)	57%	/	/	/	/	/
COc1ccc([C@H]2C[C@H](O)[C@@H](n3cc(-c4ccc(F)cc4)nn3)CN2Cc2cccs2)cc1	?	2.9µM*	5.2µM*	-61*	4.6µM*	5.2µM*
O=C(Nc1ccc2c(c1)OCCCO2)c1sc(-c2ccco2)nc1-c1ccccc1	0%	/	/	/	/	/
CSC1=N/C(=C\c2ccc(-c3ccc(Cl)cc3)o2)C(=O)S1	25µM*	/	/	/	/	/
Cn1c2ccccc2c(=O)c2cc(C#CC3=CCCCC3)ccc21	-28%	4%	7.3µM*	0	-6%	18µM*
CCOc1ccc(CCNC(=O)c2c(C)nn(-c3ccccc3)c2Cl)cc1OCC	10%	-7%	16µM*	26	-7%	?
CCCN(CCC)c1cc(C)nc2nc(-c3ccc(C(C)(C)C)cc3)nn12	-18%	/	-19%	/	/	-18%
SMILES	ALOX12 inh	HT1080NT lethal	TDP1 cell CPT	IL1B secr inh	HT1080 IDH1KD tx	TDP1 cell noCPT
COc1ccc(S(=O)(=O)N2CCN(c3cc(-c4ccccc4)nc4ncnn34)CC2)cc1	15%	-7%	21µM*	-69*	?	16µM*
CCOc1cc(C(=O)NC)cc(Br)c1OC	-18%	11%	20%	17	-8%	-11%
CC(Cc1ccc(Br)cc1)NC(=O)C1CC2CCC1C2 (configuration not stated)	5%	/	/	/	/	/
CCC(CO)Nc1nc2ccc(Cl)cc2c2ccccc12 (configuration not stated)	?	?	?	-79*	18µM*	?
Cc1ccc2cc(CN(Cc3ccco3)C(=O)NC3CCCCC3)c(=O)[nH]c2c1C	-29%	-27%	16µM*	?	-22%	29µM*
Nc1c(NCCC2=CCCCC2)c(=O)[nH]c(=O)n1Cc1ccccc1	0%	-7%	26µM*	-12	-7%	6.5µM*
COc1cc2nc(NC(=O)c3ccc(S(=O)(=O)N4CCc5ccccc54)cc3)sc2cc1OC	?	/	21µM*	/	/	15µM*
CCc1cc2c(=O)[nH]c(CC(N)=O)nc2s1	-15%	9%	1%	-66*	12%	-14%
O=C(OCc1cn([C@H]2CN(C(=O)c3cccs3)[C@@H](c3ccc(Cl)cc3)C[C@@H]2O)nn1)c1ccccc1	-22%	-1%	23µM*	45	?	?
Cc1ccc(CSc2nnc(CCCCCNC(=O)OC(C)(C)C)o2)cc1	0%	-14%	23µM*	?	?	18µM*
Cc1cccc(OCC(=O)c2ccc3c(c2)N(C(C)C(=O)N2CCCC2)C(=O)CO3)c1C (configuration not stated)	31%	/	/	/	/	/
O=C(NC1CCCCC1)O[C@@H]1CO[C@H]2[C@@H]1OC[C@@H]2n1nnnc1Sc1ccccc1	-24%[176 µM]	/	/	/	/	/
CCN(C1CCOCC1)C1CN(C(=O)c2ccnn2C)C1	43%	/	/	/	/	/
C=CCN(C)CC[C@@H]1CC[C@H](O)[C@@H](C(=O)NC2CCCCC2)O1	17%[176 µM]	/	/	/	/	/
C/C(=N\NC(=O)COc1ccc(C(C)(C)C)cc1)c1ccc2c(c1)OCCO2	9%	5%	16µM*	12	19%	26µM*
c1ccc(-c2nc(CSc3ccc4c(c3)OCCO4)cs2)cc1	-14%	/	/	/	/	/
CCOc1ccc(CCN2C(=S)N([C@@H](Cc3ccc(O)cc3)CN3CCC[C@@H]3CN3C(=S)NC[C@@H]3Cc3ccccc3)C[C@@H]2CC(C)C)cc1	?	-13%	10µM*	-17	-5%	9.2µM*
